Bioassay records deposited in PubChem by National Center for Advancing Translational Sciences (NCATS).
HCV inh – qHTS Assay for Inhibitors of Hepatitis C Virus (HCV); actives 3.4% (n = 340,000); Potency, µM (top dose mostly 41.8 µM), for inactives: top-dose activity change, negative = inhibition, actives largely listed as inhibitors; Huh7.5.1 HCVcc-Cre infection, luciferase reporter, 44 h; AID 651820, 2012; further: on the % scale 0 is the no-effect control and ±100 the full control effect
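Luciferase read-out (15 sec integration) after a 15 min room-temperature substrate step quantifies HCVcc-Cre infection. Cells, 1,000 per well, had compound added 4 h post-plating, then virus at ~0.5 moi, and were cultured 44 h.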
NS1 inh – qHTS Assay for Inhibitors of Influenza NS1 Protein Function; Potency, µM (highest dose often 46.1 µM), without a hit: top-dose activity, positive = more growth; actives 0.4% (n = 270,000); calls by dose curve; further: actives are rising curves; nearly all actives have a fitted effect of over 50% in size
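OD600 was taken as the measure of yeast growth restored by compound in an NS1-expressing S. cerevisiae strain. Cells had been washed out of glucose medium and diluted 1:100 into galactose -URA medium, pH 6.0.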
VACV Venus inh – qHTS for Stage-Specific Inhibitors of Vaccinia Orthopoxvirus: Venus Reporter Primary qHTS. Potency, µM (titrated, usually from 36.5 µM), inactives show top-dose activity change, negative = inhibition, hits mostly inhibitors. AID 720580, 2013. actives 0.46% (n = 330,000). Vaccinia virus Venus reporter expression, fluorescence; calls by dose curve; tested in A549 cells; further: on the % scale 0 is the no-effect control and ±100 the full control effect; nearly all actives have a fitted effect of over 30% in size
Pf growth 96h – Primary qHTS for delayed death inhibitors of the malarial parasite plastid, 96 hour incubation | actives 6.9% (n = 320,000) | Potency, µM (highest dose often 28.7 µM), without a hit: top-dose activity change, negative = inhibition, most hits filed as inhibitors | P. falciparum luciferase reporter growth, 96 h | AID 504834, 2011; further: on the % scale 0 is the no-effect control and ±100 the full control effect
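Compounds incubated with erythrocytes infected by luciferase-expressing P. falciparum (2% hematocrit, 0.05% parasitemia final) for 96 hours, 37 C in 5% CO2. Growth inhibition scored as decreased luciferase luminescence.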
Pf growth 48h – Primary qHTS for delayed death inhibitors of the malarial parasite plastid, 48 hour incubation. AID 504832, 2011. P. falciparum luciferase growth in erythrocytes, 48 h. actives 5.9% (n = 310,000). Potency, µM (titrated, usually from 28.7 µM), without a hit: at the top dose activity change, negative = inhibition, actives largely listed as inhibitors; further: on the % scale 0 is the no-effect control and ±100 the full control effect
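Here the parasites carry a stable luciferase gene and grow inside erythrocytes in Albumax-based RPMI medium with compound for one erythrocytic cycle. Activity is scored as loss of luminescent signal.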
VACV mCherry inh – qHTS for Stage-Specific Inhibitors of Vaccinia Orthopoxvirus: mCherry Reporter Primary qHTS. Vaccinia virus mCherry reporter infection, fluorescence. Potency, µM (top dose mostly 36.5 µM), for inactives: at the top dose activity change, negative = inhibition, hits mostly inhibitors. actives 0.63% (n = 310,000). AID 720579, 2013; calls by dose curve; tested in A549 cells; further: on the % scale 0 is the no-effect control and ±100 the full control effect; nearly all actives have a fitted effect of over 35% in size
An asterisk follows results filed as active; i = inactive; ? = inconclusive; . = no result shown; [ ] = another dose, or the depositor's remark. An excerpt weighted towards active compounds, which were near 11% of everything screened. Unless noted, the call rests on the fitted dose curve; in most records, active means well fitted inhibition curve with a large enough effect; inconclusive means small, poorly fitted or top-dose-only effect, or another doubt; inactive means no such curve, though single readings can be large or run the other way. Potency means the concentration at half of the fitted maximal effect.

SMILES	HCV inh	NS1 inh	VACV Venus inh	Pf growth 96h	Pf growth 48h	VACV mCherry inh
O=C(O)CCCCCN1C(=O)C(O)=C(C(=O)/C=C/c2ccccc2)C1c1ccccc1[N+](=O)[O-] (stereo unspecified)	-7%	0%	-2%	9.3µM*	33%	-10%
COc1ccc2c(c1)c1nnc(SC)nc1n2C	8%	-85%	.	43%	-8%	.
CCCN1C(=O)c2ccccc2NC1c1ccc(Cl)c(Cl)c1 (stereo unspecified)	?	-9%	.	9.3µM*	?	.
COc1cc(NC(=O)c2cc3ccccc3cc2OC)ccc1NC(=O)c1cccs1	3.2µM*	0%	.	1%	-4%	.
CCOCCCn1c(=N)c(C(=O)NCCN2CCOCC2)cc2c(=O)n3cccc(C)c3nc21	-29%	-1%	.	1.5µM*	10%	.
N#CCC(=O)Nc1ccc(C(=O)NCC2(N3CCOCC3)CCCCC2)cc1	4%	.	.	10µM*	12µM*	.
Cc1ccc(NS(=O)(=O)c2ccc(-n3cccn3)cc2)c(Cl)c1	.	.	-18%	.	.	-11%
COC(=O)[C@@]1(Cc2ccc(OC)cc2)[C@H]2c3cc(C(=O)N4CCCC4)n(Cc4ccc(OC)c(OC)c4)c3C[C@H]2CN1C(=O)c1ccccc1	2%[8.37 µM]	14%	.	1.5µM*	?	.
N#C/C(=N\Nc1ccc([N+](=O)[O-])cc1)C(N)=S	10µM*	-63%	-15%	?	-8%	-12%
COc1ccccc1N1CCc2c(C)nc3c(OC)cccc3c21	?	-3%	.	?	13µM*	.
CC(C(=O)NC1CCCCCC1)c1ccc([N+](=O)[O-])cc1 (stereo unspecified)	-4%	-15%	-11%	8.3µM*	-17%	-24%
CCn1c(SCC(=O)Nc2cc(C)on2)nnc1-c1ccc(S(=O)(=O)N2CCCC2)cc1	16%	-8%	.	-1%	?	.
CN(Cc1ccccc1)S(=O)(=O)c1ccc(F)c(C(=O)Nc2cc(Cl)cc(Cl)c2)c1	.	.	-7%	.	.	-8%
COCC(C)n1c(SCC(=O)NC(=O)NC2CCCC2)nc2ccccc2c1=O (stereo unspecified)	11%	.	.	?	13µM*	.
Clc1cccc(-n2cc(-c3ccccc3)c3c(NC4CCCC4)ncnc32)c1	.	.	-4%	.	.	-11%
CCNC(=S)N1CCN(c2ccc([N+](=O)[O-])cc2)CC1	-3%	-14%	-4%	6.6µM*	12µM*	i
CC(C)C[C@H](NC(=O)c1nc[nH]c1C(=O)NC1CCNCC1)C(=O)OCc1ccccc1	14%	.	3%	-38%	?	i
CC(C)(C)n1nc(-c2ccc(Cl)cc2)c2c(N)ncnc21	16%	-81%	?	3.7µM*	12µM*	-6%
CCOc1cc(/C=N/NC(N)=O)cc(Br)c1OCC(=O)Nc1cccc2ccccc12	18µM*	8%	-11%	?	.	.
CN(C)S(=O)(=O)c1ccc(C(=O)Nc2nc(-c3cc4ccccc4o3)cs2)cc1	?	5%	.	?	-16%	.
OCC1(CCOc2ccccc2)CCN(Cc2cccn2-c2ncccn2)CC1	0%	1%	-8%	-93%	?	-2%
Cc1ccc(N2C(=O)c3ccccc3C2C(=O)c2cc(C)ccc2O)cc1 (stereo unspecified)	-23%	-11%	.	2.6µM*	2.6µM*	.
CN(C)c1ccc(/C=C2\C(=N)N3N=C(CC(=O)N4CCCCC4)SC3=NC2=O)cc1	7%	0%	16%	2%	0%	i
O=C(Nc1ccccc1)C1=C[C@H](c2csc3ccccc23)C[C@H](OCCCCO)O1	-9%	4%	?	8.3µM*	?	-30%
Cc1ccc(-c2nc(N)c3c(-c4ccc(C)cc4)nn(C(C)(C)C)c3n2)cc1	?	3%	-10%	?	-17%	i
SMILES	HCV inh	NS1 inh	VACV Venus inh	Pf growth 96h	Pf growth 48h	VACV mCherry inh
Cn1c(-c2ccc(Cl)cc2)cnc1N	?	-3%	.	.	?	.
Cc1cc(C(=O)N/N=C/c2cc(Br)cc(Br)c2OC(=O)c2cccc(F)c2)n[nH]1	?	.	-15%	?	12µM*	?
CCOc1ccccc1N(CC(=O)Nc1ccccc1F)S(=O)(=O)c1ccccc1	?	-3%	.	?	10µM*	.
CCO/C(C)=N/n1c2nc3ccccc3nc2c2c(=O)n(Cc3ccccc3Cl)c(C)nc21	-15%	-14%	?	?	0.74µM*	-23%
COc1ccc(NS(=O)(=O)c2cc(N)ccc2N2CCCC2)cc1	?	.	-25%	.	.	?
COc1ccc(C(=O)NNC(=O)c2ccc(S(=O)(=O)N3CC(C)OC(C)C3)cc2)cc1 (stereo unspecified)	12%	.	.	1.5µM*	-5%	.
Cc1cc(Cl)c(S(=O)(=O)N2CCN(c3ccccn3)CC2)cc1OCC(=O)NC1CCCCC1	10µM*	-34%	.	?	0.23µM*	.
CCc1ccc([C@@H]2C[C@H]3CN(Cc4ccccc4OC)C(=O)[C@]34CCCN24)cc1	?	-1%	-15%	?	5.9µM*	-5%
COc1ccc(NC(=O)c2cccnc2Cl)c(S(=O)(=O)N2CCOCC2)c1	8%	3%	.	.	21%	.
Cc1occc1C(=O)Nc1ccc(S(=O)(=O)N2CCCC2)cc1	?	-6%	.	0%	11%	.
CCN(CC(=O)N1CCC(C)CC1)S(=O)(=O)c1ccc(C)cc1	20%	2%	-14%	45%	1%	i
CC(C)COc1cccc(C(=O)Nc2ccc(S(=O)(=O)N3CCOCC3)cc2)c1	?	3%	?	.	?	-20%
COc1ccc(OC)c(-c2cc(C3CCN(C(=O)OC(C)(C)C)CC3)[nH]n2)c1	-5%	-6%	-22%	10µM*	?	?
Cc1cccc(C)c1NC(=O)CN1C(=O)N(C)Cc2ccccc21	18%	3%	-3%	-14%[5.75 µM]	16%	-10%
Cc1csc(SCC(=O)Nc2ccc(Cl)cn2)n1	?	-11%	-4%	-26%	-9%	i
O=C(Nc1ccccc1)OC1CC2CC1C1CCCC21 (stereo unspecified)	-4%	-73%	-5%	35%	143%	-9%
Cc1ccsc1C(=O)Nc1ccc(C(=O)O)cc1	13%	-2%	-9%	92%	.	.
COc1cccc(C2C3=C(N=c4s/c(=C\c5ccc(OCC(=O)O)cc5)c(=O)n42)c2ccccc2CC3)c1 (stereo unspecified)	-11%	?	.	?	?	.
COc1cccc(-n2cc(CNCc3c(C(=O)N(C)C)nc4ccc(Cl)cn34)cn2)c1	?	-1%	.	?	8.3µM*	.
Cc1ccccc1-n1c(O)c(C=Nc2ccc(N(C)C)cc2)c(=O)[nH]c1=O	19%	-37%	.	1.9µM*	2.6µM*	.
CC(C)(C)C(=O)OCOC(=O)[C@@H]1N2C(=O)[C@@H](N=CN3CCCCCC3)[C@H]2SC1(C)C	0.5µM*	.	-21%	-3%	-15%	-3%
Cc1cc(C)c(NC(=O)Cn2nnc(C(=O)NCc3ccc4c(c3)OCO4)c2N)c(C)c1	11%	-8%	16%[7.34 µM]	15µM*	20%	0%[7.34 µM]
